The values below come from PubChem BioAssay.

Inconclusive results are not listed. Calls of active or inactive are those of the source.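 How the source made its calls, unless noted: active means normalized viability below 100% at a tested concentration; inactive means the rest.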

Assay [1] can be described thus: growth inhibition of DIPG glioma cells, dose response, cell-based, SU-DIPG-XVII, MIPE5.0, CellTiter-Glo, qHTS (AID 1347060; cut-off not given, nearly all actives have AC50 up to about 26 µM;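 on AC50: cells exposed to compound for 48 hours before viability readout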). The settings on record: SU-DIPG-XVII viability, CellTiter-Glo ATP luminescence. On the technique in general: In ATP-based viability assays light output follows the ATP content of the culture.
A short description of assay [2]: growth inhibition of DIPG glioma cells, dose response, cell-based, SU-DIPG-IV, MIPE4.0, CellTiter-Glo, qHTS (AID 1347063; cut-off not given, nearly all actives have AC50 up to about 30 µM;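 further: compound exposure lasted 48 hours before the viability readout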). The settings on record: SU-DIPG-IV viability, CellTiter-Glo ATP luminescence.
Assay [3] can be described thus: growth inhibition of DIPG glioma cells, dose response, cell-based, SU-DIPG-XIII, MIPE5.0, CellTiter-Glo, qHTS (AID 1347064; cut-off not given, nearly all actives have AC50 up to about 23 µM;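 on AC50: cells exposed to compound for 48 hours before the viability read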). Conditions: SU-DIPG-XIII viability, CellTiter-Glo ATP luminescence.
The nature of assay [4]: viability loss in pontine glioma line – cell-based, SU-DIPG-XXV, MIPE5.0, CellTiter-Glo, qHTS, dose response (AID 1347065; cut-off not given, nearly all actives have AC50 up to about 26 µM;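 further: cells exposed to compound for 48 hours before ATP readout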). Conditions: CellTiter-Glo ATP luminescence.
The nature of assay [5]: JHH-DIPG-1 glioma cell viability, MIPE5.0 library, CellTiter-Glo luminescence, qHTS (AID 1347067; cut-off not given, nearly all actives have AC50 up to about 26 µM;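 further: cells exposed to compound for 48 hours before readout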). Conditions: JHH-DIPG-1 glioma viability, CellTiter-Glo ATP luminescence.
Assay [6] in a line: SU-DIPG-XXV glioma cell viability, MIPE5.0 library, qHTS (AID 1347068; cut-off not given, nearly all actives have IC50 up to about 30 µM;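 on IC50: cells exposed to compound for 48 hours before viability readout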). Background: Quantitative high-throughput screening tests each substance at several concentrations.
Assay [7] is described as follows: sensitizers of A549 cells to miR-34 induction, primary screen, imaging, A549 dox-inducible miR-34, nuclei and caspase counts (AID 1347080;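 active means compounds whose cell count with miR-34 switched on is under 0.7 times the count with it off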). Conditions: A549 miR-34 inducible, Hoechst nuclei count, 48 h.
The nature of assay [8]: survival rescue of mitochondrial mutant cells in low glucose, primary screen, MELAS cybrids, Rieske KO mouse fibroblasts, CellTiter-Glo (AID 1508586;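 active means mean z-score across replicates of 1.96 or higher in either the MELAS or the Rieske mutant cell line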;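 further: z relative to plate mean and SD of compound and empty wells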).
Assay [9] in a line: SU-DIPG-VI glioma cell viability, MIPE4.0 library, CellTiter-Glo luminescence, qHTS (AID 1347066; cut-off not given, nearly all actives have AC50 up to about 30 µM;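 further: cells exposed to compound for 48 hours before readout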). The settings on record: CellTiter-Glo ATP luminescence.
Assay [10] is described as follows: modifiers of HSF1 nuclear foci, imaging, Selleck Cancer Library (AID 1347162; in the data active means plate-normalised HSF1 focus index below about 0.46). Conditions: human cells, at 10 µM; SSMD: measured here: HSF1 foci SSMD mean; cell count: measured here: cell number; plate-normalised HSF1 focus index: stronger effect = lower value.
Assay [11] in a line: ovarian cancer cell viability with rucaparib, profiling panel, oncology-focused library, rucaparib conditional (AID 1508598). Conditions: patient-derived ovarian cancer cells, CellTiter-Glo viability, 144 h, stronger effect = lower value.
A short description of assay [12]: growth inhibition of DIPG glioma cells, dose response, cell-based, JHH-DIPG-1, MIPE4.0, CellTiter-Glo, qHTS (AID 1347062; cut-off not given, nearly all actives have AC50 up to about 27 µM;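 further: cells exposed to compound for two days before readout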). The settings on record: JHH-DIPG-1 viability, CellTiter-Glo ATP luminescence.
[13] abbreviates: stronger effect = lower value, cell number ratio, induced over uninduced.
Setting [14] is: measured here: relative caspase fold change +Dox/-Dox.
[15] abbreviates: measured here: total cells with miR-34 induction, stronger effect = lower value.
Setting [16] is: measured here: total cells without miR-34 induction.
The mark [17] stands for this setting: MELAS cybrid survival, CellTiter-Glo 48 h, stronger effect = higher value.
Where [18] appears, read: Rieske KO mouse fibroblast survival, CellTiter-Glo 72 h.

As usually defined, the AC50 is the midpoint of the concentration-response curve, whichever way the signal moves. The IC50 is the midpoint of a concentration-inhibition curve. For the molecule `Cc1ncc(-c2ccnc(Nc3ccc(S(C)(=O)=O)cc3)n2)n1C(C)C`, the AC50 in assay [1] is 5.25 µM (active); in assay [2] it was 2.35 µM (active); in assay [3], 3.72 µM (active); in assay [4], 4.68 µM (active); in [5], 4.68 µM (active). In addition, in assay [6], the IC50 is 2.95 µM (active). In addition, the figures for the fold change in [7] (setting [13]) and in assay [7] (setting [14]) were 0.998 (inactive) and 1.12, respectively. For the same molecule, the cell count in assay [7] (setting [15]) stood at 1780; in assay [7] (setting [16]), 1790. The z-score is 1.7 (inactive) in [8] (setting [17]) and -2.84 in assay [8] (setting [18]).
In the case of `C/C(O)=C(\C#N)C(=O)Nc1ccc(C(F)(F)F)cc1`, the molecule was classed as inactive in assay [1], in [2], in assay [3], in [4], in [9] and in assay [5]. Also, in [6], the call was inactive.
`COc1cc(C(C)C)c(Oc2cnc(NC(CO)CO)nc2N)cc1I`: the outcome in [1], in assay [3], in assay [4], in assay [9], in assay [5] and in assay [6] was inactive. Moreover, the AC50 in [2] was 14.8 µM (active).
By viability is commonly meant a read-out of living cells in per cent, often relative to untreated cells. Regarding `Cc1ccc(F)c(NC(=O)Nc2ccc(-c3cccc4[nH]nc(N)c34)cc2)c1`, the AC50 in assay [1] was 14.8 µM (active); in assay [2], 14.8 µM (active); in [3] it was 7.42 µM (active); in assay [4], 8.33 µM (active); in [5], 1.05 µM (active). In addition, the IC50 in assay [6] was 18.6 µM (active). The fold change in assay [7] (setting [13]) is 0.905 (inactive); in assay [7] (setting [14]) it was 0.989. Further, the cell count in assay [7] (setting [15]) worked out at 2590; in assay [7] (setting [16]), 2860; in assay [10], 6540. This molecule also had an SSMD in assay [10] of 4.01. Also, the plate-normalised HSF1 focus index in assay [10] was 1.21 (inactive). In addition, the z-score in assay [8] (setting [17]) is -0.438 (inactive); in assay [8] (setting [18]) it was 0.36. For the same molecule, the viability in assay [11] (at 0.000305 µM, OCI-C5x cells, with rucaparib 10 µM, 100% = cells with rucaparib alone) was 110% (inactive); in [11] (at 0.000305 µM, OCI-C5x cells, without rucaparib), 114% (inactive); in [11] (at 0.000305 µM, OCI-P5x cells, with rucaparib 20 µM, 100% = cells with rucaparib alone), 85.4% (active); in assay [11] (at 0.000305 µM, OCI-P5x cells, without rucaparib), 19.5% (active); in assay [11] (at 0.00122 µM, OCI-C5x cells, with rucaparib 10 µM, 100% = cells with rucaparib alone) it was 108% (inactive); in assay [11] (at 0.00122 µM, OCI-C5x cells, without rucaparib) it was 112% (inactive). Moreover, the viability was 81.6% (active) in assay [11] (at 0.00122 µM, OCI-P5x cells, with rucaparib 20 µM, 100% = cells with rucaparib alone); 16.8% (active) in assay [11] (at 0.00122 µM, OCI-P5x cells, without rucaparib); 119% (inactive) in assay [11] (at 0.00488 µM, OCI-C5x cells, with rucaparib 10 µM, 100% = cells with rucaparib alone); 112% (inactive) in [11] (at 0.00488 µM, OCI-C5x cells, without rucaparib); 96.5% (active) in assay [11] (at 0.00488 µM, OCI-P5x cells, with rucaparib 20 µM, 100% = cells with rucaparib alone); 97.7% (active) in [11] (at 0.00488 µM, OCI-P5x cells, without rucaparib). Also, the viability in assay [11] (at 0.0195 µM, OCI-C5x cells, with rucaparib 10 µM, 100% = cells with rucaparib alone) is 110% (inactive); in assay [11] (at 0.0195 µM, OCI-C5x cells, without rucaparib), 119% (inactive); in assay [11] (at 0.0195 µM, OCI-P5x cells, with rucaparib 20 µM, 100% = cells with rucaparib alone) it was 108% (inactive); in assay [11] (at 0.0195 µM, OCI-P5x cells, without rucaparib) it was 97.3% (active); in [11] (at 0.0781 µM, OCI-C5x cells, with rucaparib 10 µM, 100% = cells with rucaparib alone), 111% (inactive); in [11] (at 0.0781 µM, OCI-C5x cells, without rucaparib), 110% (inactive). Also, the viability in assay [11] (at 0.0781 µM, OCI-P5x cells, with rucaparib 20 µM, 100% = cells with rucaparib alone) was 103% (inactive); in [11] (at 0.0781 µM, OCI-P5x cells, without rucaparib), 102% (inactive); in assay [11] (at 0.313 µM, OCI-C5x cells, with rucaparib 10 µM, 100% = cells with rucaparib alone) it was 113% (inactive); in [11] (at 0.313 µM, OCI-C5x cells, without rucaparib) it was 107% (inactive); in [11] (at 0.313 µM, OCI-P5x cells, with rucaparib 20 µM, 100% = cells with rucaparib alone) it was 91.5% (active); in [11] (at 0.313 µM, OCI-P5x cells, without rucaparib) it was 90.2% (active). Besides, the viability in [11] (at 1.25 µM, OCI-C5x cells, with rucaparib 10 µM, 100% = cells with rucaparib alone) was 112% (inactive); in assay [11] (at 1.25 µM, OCI-C5x cells, without rucaparib), 123% (inactive); in [11] (at 1.25 µM, OCI-P5x cells, with rucaparib 20 µM, 100% = cells with rucaparib alone), 99.2% (active); in assay [11] (at 1.25 µM, OCI-P5x cells, without rucaparib), 87.8% (active); in assay [11] (at 5 µM, OCI-C5x cells, with rucaparib 10 µM, 100% = cells with rucaparib alone), 83.6% (active); in [11] (at 5 µM, OCI-C5x cells, without rucaparib), 145% (inactive). Besides, the viability was 14.3% (active) in assay [11] (at 5 µM, OCI-P5x cells, with rucaparib 20 µM, 100% = cells with rucaparib alone) and 35.5% (active) in assay [11] (at 5 µM, OCI-P5x cells, without rucaparib).
Turning to `CNC(=O)c1c(-c2ccc(F)cc2)oc2cc(N(CCO)S(C)(=O)=O)c(C3CC3)cc12`, the outcome in [1] and in [5] was inactive. For the same molecule, the AC50 in [12] is 20.9 µM (active).
